High-throughput results (PubChem BioAssay)
A selection: hits, their analogues and other compounds. The true share with any hit is near 6.5%.
HCMV antiviral: qHTS Assay for inhibitors of the human cytomegalovirus (HCMV); HFF cells, HCMV-luciferase reporter, 72 h; active compounds read low; activity change, negative = inhibition, % at 57.5 µM; hit rate 4.5% among 410,000; AID 1259415, 2018; in the data active means activity change below about -60%; inconclusive means no clear call, values can overlap the other calls; inactive means above about -39%
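Cell-based, HFFs, 1000 cells/well, 16 h 37C; cpds in DMSO + HCMV-luc, MOI 1 PFU/cell; 72 h 37C; OneGlo luminescence after 5 min RT; norm. to buffer vs Salinomycin 10uM.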
Vaccinia mCherry: qHTS for Stage-Specific Inhibitors of Vaccinia Orthopoxvirus: mCherry Reporter Primary qHTS | hit rate 0.63% among 310,000 | Vaccinia virus mCherry reporter infection, fluorescence | Potency, µM (series often up to 36.5 µM), for inactives: at the top dose activity change, negative = inhibition, hits mostly inhibitors | AID 720579, 2013; calls by dose curve; tested in A549 cells; further: potency means the concentration at half of the fitted maximal effect; nearly all actives have a fitted effect of over 35% in size
Marburg entry inh: qHTS for inhibitors of binding or entry into cells for Marburg Virus. Marburg virus pseudotyped entry inhibition, cell reporter. Potency, µM (titrated, usually from 37.8 µM), for the others: at the top dose activity change, negative = inhibition, hits mostly inhibitors. hit rate 1.8% among 300,000. AID 540276, 2011; calls by dose curve; tested in HEK293 cells; further: potency means the concentration at half of the fitted maximal effect
VACV Venus inh: qHTS for Stage-Specific Inhibitors of Vaccinia Orthopoxvirus: Venus Reporter Primary qHTS; Potency, µM (series often up to 36.5 µM), for inactives: at the highest dose activity change, negative = inhibition, hits mostly inhibitors; Vaccinia virus Venus reporter expression, fluorescence; hit rate 0.46% among 330,000; AID 720580, 2013; calls by dose curve; tested in A549 cells; further: potency means the concentration at half of the fitted maximal effect; nearly all actives have a fitted effect of over 30% in size
Lassa entry inh: qHTS for Inhibitors of binding or entry into cells for Lassa Virus | Lassa virus pseudotype entry inhibition, cell reporter | Potency, µM (doses to about 37.9 µM), without a hit: top-dose activity change, negative = inhibition, actives largely listed as inhibitors | hit rate 1.2% among 300,000 | AID 540256, 2011; calls by dose curve; tested in HEK293 cells; further: potency means the concentration at half of the fitted maximal effect; nearly all actives have a fitted effect of over 50% in size
FMDV antiviral: High Throughput Screening for Foot and Mouth Disease Virus Antivirals; FMDV antiviral cell-based qHTS; Potency, µM (titrated, usually from 57.9 µM), for the others: at the top dose activity change, negative = inhibition, usual class: inhibitors; hit rate 1.2% among 410,000; calls by dose curve; tested in HEK293T cells; further: read-out not given here; potency means the concentration at half of the fitted maximal effect; nearly all actives have a fitted effect of over 45% in size
* = called active by the depositor; i = inactive; u = inconclusive; x = not tested or not shown; [ ] = remark or other dose. On the % scale 0 is the no-effect control and ±100 the full control effect.

SMILES | HCMV antiviral | Vaccinia mCherry | Marburg entry inh | VACV Venus inh | Lassa entry inh | FMDV antiviral
COc1ccc(S(=O)(=O)N2c3ccccc3OCC2C)cc1 (centres undefined) | -66.2* | u | -19.0%[46.1 µM] | -21.9% | u | -18.2%
CC(=O)Nc1cncc(-c2ccccc2C(C)=O)n1 | -17.1 | 31.9% | x | -2.7% | x | 25.8%
ClCCn1cnc2c(SCc3ccccc3Cl)ncnc21 | -76.3* | u | u | 30.9% | u | 10.1%
C[n+]1ccccc1/C=C/c1ccccc1Cl | -78.5* | -29.1% | -2.4%[46.1 µM] | -25.0% | 2.3%[46.1 µM] | -6.1%
O=[N+]([O-])c1cc(/C=N/NC(=S)Nc2ccccc2Cl)ccc1Cl | 13.5 | u | 8.91µM* | u | u | -17.8%
Cc1cccc(C)c1OC(=O)Cc1ccccc1[N+](=O)[O-] | -63.7* | i | -0.9%[46.1 µM] | -6.4% | -3.0%[46.1 µM] | -18.1%
O=C(Nc1ccc(OC(F)(F)F)cc1)C1CCN(S(=O)(=O)c2cccs2)CC1 | -88.4* | u | -13.9%[46.1 µM] | u | -23.5%[46.1 µM] | u
O=C(Nc1ccc(S(=O)(=O)N2CCCCCC2)cc1)c1ccc(Br)o1 | u | x | u | x | 9.2µM* | 46.0%
Cc1ccccc1OCC(=O)N/N=C/C=C/c1ccccc1 | -4.2 | x | 2.5% | x | 6.3% | -3.7%
C=CCN=C1NC(c2cccc(C(F)(F)F)c2)C(C(=O)OC)=C(C)N1Cc1ccccc1 (centres undefined) | x | x | -24.7%[14.2 µM] | x | u | x
c1ccc(CN2CCN(c3nc(-c4ccccn4)nc4ccccc34)CC2)cc1 | -98.7* | -5.5% | 10.0%[46.1 µM] | -8.3% | 12.8% | 14.7%
CC1(C)CC(=O)C2=C(C1)NC(Nc1nc3ccccc3o1)=NC2c1cccc(O)c1 (centres undefined) | x | -9.0% | x | u | x | x
O=C(O)CCC(CP(=O)(O)O)C(=O)O (centres undefined) | x | x | x | x | x | -4.3%
COc1ccc(-n2c(CNC(=O)c3ccccc3C(F)(F)F)nnc2SC)cc1 | x | -3.4% | x | 3.2% | x | -9.4%
CC(=O)Nc1ccc(C2=NNC(=Nc3cccc(S(=O)(=O)N(C)C)c3)SC2)cc1 | x | x | x | x | x | -14.4%
Cc1ccc(-c2nc(S(=O)(=O)c3ccc(C)cc3)c(SCC(=O)c3ccccc3)o2)cc1 | 0.8 | -12.2% | u | -16.8% | u | 0.0%
COc1cccc(/C=C2\SC(=S)N(CCCC(=O)N3CCCCC3CCO)C2=O)c1 (centres undefined) | -109.7* | x | x | x | x | -17.9%
Cc1nnc(C)n1/N=C\c1cc(Br)cc(Br)c1O | x | x | -9.7% | x | x | x
Cc1ccc(O)c(C(=O)c2cnc3c(c2)COc2ccccc2-3)c1 | -65.8* | -12.0% | 19.9%[46.1 µM] | -10.7% | 5.2% | -28.1%
CCOc1ccc(N(CC(=O)Nc2cccc(OC)c2)S(=O)(=O)c2c(C)noc2C)cc1 | -62.2* | i | 2.6% | -11.7% | x | u
COc1ccc2nc(C)cc(SCC(=O)NNC(=O)COc3ccccc3)c2c1 | u | -15.3% | -15.3% | -6.9% | -5.0% | -11.6%
Cc1ccc(S(=O)(=O)/N=C2\C=C(Nc3ccc(O)cc3)C(=O)c3ccccc32)cc1 | x | 5.01µM* | u | 2.24µM* | 2.82µM* | 10µM*
Cc1ccc(N2C(=O)NC(=O)/C(=C/c3ccoc3)C2=O)cc1 | u | -7.2% | -20.7%[46.1 µM] | 54.4% | 12.8% | -17.2%
Oc1c(C(c2ccccc2)N2CCN(Cc3ccccc3)CC2)sc2nc(-c3ccco3)nn12 (centres undefined) | -18.4 | -21.6% | x | -13.0% | -7.4%[46.1 µM] | 4.5%
CCOc1cccc(C(=O)NC(=S)Nc2ccc(Cl)cc2C(=O)O)c1 | -60.2* | 4.1% | -16.9%[14.2 µM] | -3.4% | -14.3% | -17.4%
